From PubChem BioAssay (EPA / NIEHS) come the findings set out here.

Activity calls are given as the source filed them. How the source made its calls: active means hit-call score of the fitted dose curve at least 0.9, where 1 is the maximum; inactive means score below 0.9.

Experiment [1] is described as follows: APR_HepG2_NuclearSize_24hr: Apredica 24-hour HepG2 Assay for Nuclear Size (AID 2282907). As to conditions: high-content imaging, actives raise or lower the signal. In a few lines: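 After fixation and permeabilization, 24-hr-treated HepG2 cells were stained with Hoechst 33342 and imaged on an ArrayScan (20x). Doses spanned 0.39–200 uM in duplicate. Nuclear diameter changes in either direction were fitted relative to 0.5% DMSO controls.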

A short description of experiment [2]: APR_HepG2_CellLoss_24hr: Apredica 24-hour HepG2 Assay for Cell Loss (AID 2282908).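 On AC50: fit in both directions so a hit may be cell loss or gain.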 As to conditions: high-content imaging. In a few lines: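 Duplicate wells received compound at ten concentrations (0.39–200 uM; final DMSO 0.5% v/v). After fixation with formaldehyde, nuclei stained with Hoechst 33342 were imaged at 20x. Loss or gain of cell count was fitted relative to DMSO controls.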

A short description of experiment [3]: APR_HepG2_MicrotubuleCSK_24hr: Apredica 24-hour HepG2 Assay for Microtubule CSK Stabilty (AID 2282909). As to conditions: HepG2 microtubule cytoskeleton imaging, actives raise or lower the signal. In a few lines:
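Microtubule stability is scored from tubulin immunofluorescence in fixed HepG2 cells imaged at 20x. Cells receive ten compound concentrations up to 200 uM for 24 h; taxol and DMSO serve as positive and negative controls.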

A short description of experiment [4]: APR_HepG2_MitoticArrest_24hr: Apredica 24-hour HepG2 Assay for Mitotic Arrest (AID 2282910). As to conditions: high-content imaging, actives raise or lower the signal. In a few lines: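 High-content imaging of fixed HepG2 cells labeled with Hoechst 33342 and anti-phospho-histone H3, after 24 h treatment. Ten concentrations 0.39 to 200 uM in duplicate, final DMSO 0.5%; changes fitted both directions relative to DMSO.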

Experiment [5] is described as follows: APR_HepG2_MitoMembPot_24hr: Apredica 24-hour HepG2 Assay for Mitochondrial Membrane Potential (AID 2282911). As to conditions: imaging, actives raise or lower the signal. In a few lines: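 HepG2 cells exposed 24 h to 0.39–200 uM compounds in duplicate, 0.5% v/v DMSO final. MitoTracker Red CMXRos 250 nM loaded 30 min before formaldehyde fixation; high-content imaging at 20x, bidirectional fit versus DMSO.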

Experiment [6] is described as follows: APR_HepG2_MitoMass_24hr: Apredica 24-hour HepG2 Assay for Mitochondrial Mass (AID 2282912). As to conditions: high-content imaging, actives raise or lower the signal. Put shortly:
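Readout: fluorescence of MitoTracker Red CMXRos (250 nM, added 30 min pre-fixation) in fixed HepG2 cells imaged by HCS. Exposure lasted 24 hr at 0.39–200 uM; increases and decreases were both fitted relative to DMSO.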

Experiment [7] in a line: APR_HepG2_p53Act_24hr: Apredica 24-hour HepG2 Assay for p53 Activation (AID 2282913).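 Further: p53 protein immunofluorescence averaged per cell in HepG2 with Hoechst nuclei.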 As to conditions: high-content imaging, actives raise or lower the signal. In a few lines: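 HepG2 cells exposed 24 h to compounds at 0.39–200 uM in duplicate, 0.5% v/v DMSO final; fixed, permeabilized, stained with anti-p53 antibody and Hoechst 33342; fluorescence imaging; bidirectional curve fit versus DMSO.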

A short description of experiment [8]: APR_HepG2_CellLoss_72hr: Apredica 72-hour HepG2 Assay for Cell Loss (AID 2282915). To be noted: high-content imaging. In a few lines: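 Cell number comes from Hoechst 33342-labelled nuclei, imaged at 20x after 3.7% formaldehyde fixation. Dosing was 0.39–200 uM, ten concentrations in duplicate, 0.5% DMSO final, for 72 h. Bidirectional fit relative to DMSO baseline.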

Experiment [9] can be described thus: APR_HepG2_P-H2AX_72hr: Apredica 72-hour HepG2 Assay for H2AX Phosphorylation (AID 2282916).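 Further: phospho-histone H2A.x immunostain intensity per cell marking DNA damage.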 As to conditions: imaging, actives raise or lower the signal. In a few lines:
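Phospho-H2A.x imaging endpoint in HepG2 after 72 hr compound exposure (0.39–200 uM, duplicate wells). Activity derived by bidirectional curve fitting with DMSO as baseline.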

Experiment [10] in a line: APR_HepG2_MitoMembPot_72hr: Apredica 72-hour HepG2 Assay for Mitochondrial Membrane Potential (AID 2282917). As to conditions: imaging, actives raise or lower the signal. In a few lines: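 Membrane potential read by MitoTracker Red CMXRos (250 nM, 30 min, pre-fixation) fluorescence imaging of HepG2 after 72 hr exposure. Ten concentrations, 0.39–200 uM, duplicate wells, 0.5% DMSO; fitted in both directions against DMSO baseline.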

The nature of experiment [11]: APR_HepG2_MicrotubuleCSK_72hr: Apredica 72-hour HepG2 Assay for Microtubule CSK Stabilty (AID 2282919). As to conditions: HepG2 microtubule cytoskeleton, high-content imaging, actives raise or lower the signal. Put shortly:
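High-content imaging of alpha-tubulin staining in fixed HepG2 cells after 72 hr treatment with ten concentrations from 0.39 to 200 uM (0.5% DMSO). Fitting was bidirectional against DMSO; taxol served as positive control.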

Experiment [12] in a line: APR_HepG2_P-H2AX_24hr: Apredica 24-hour HepG2 Assay for H2AX Phosphorylation (AID 2282920). To be noted: high-content imaging, actives raise or lower the signal. Put shortly: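 HepG2 cells dosed 24 h at 0.39–200 uM (10 points, duplicate, 0.5% DMSO final). Formaldehyde-fixed and permeabilized, then immunostained for phospho-H2A.x with Hoechst. Fluorescence quantified by high-content imaging, fitted bidirectionally versus DMSO.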

The nature of experiment [13]: APR_HepG2_StressKinase_72hr: Apredica 72-hour HepG2 Assay for Stress Kinase (AID 2282921). To be noted: HepG2 stress kinase (phospho-c-Jun) imaging, actives raise or lower the signal. In a few lines:
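Stress kinase signal reflects nuclear phospho-c-Jun staining in fixed, permeabilized cells exposed 72 h to compound at 0.39–200 uM; DMSO-normalized, fitted for increases or decreases.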

Experiment [14] can be described thus: APR_HepG2_StressKinase_24hr: Apredica 24-hour HepG2 Assay for Stress Kinase (AID 2282922). To be noted: HepG2 stress kinase (phospho-c-Jun) imaging, actives raise or lower the signal. In a few lines:
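High-content imaging of phospho-c-Jun immunofluorescence in fixed, permeabilized HepG2 cells after 24 h dosing. Ten concentrations, 0.39 to 200 uM, run in duplicate at 0.5% v/v DMSO; gain or loss of signal versus DMSO.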

The nature of experiment [15]: APR_HepG2_MitoMass_72hr: Apredica 72-hour HepG2 Assay for Mitochondrial Mass (AID 2282924).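 Further: MitoTracker Red CMXRos stain intensity per cell imaged as mitochondrial mass.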 As to conditions: high-content imaging, actives raise or lower the signal. In a few lines:
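Readout is imaged MitoTracker Red (250 nM, 30 min, pre-fixation) signal, fitted bidirectionally against DMSO baseline. Human HepG2 liver cells received compound 0.39–200 uM in duplicate for 72 hr, final DMSO 0.5%.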

Experiment [16] in a line: APR_HepG2_NuclearSize_72hr: Apredica 72-hour HepG2 Assay for Nuclear Size (AID 2282925). To be noted: high-content imaging, actives raise or lower the signal. In a few lines:
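Nuclear size was read by high-content imaging of Hoechst 33342 stain after formaldehyde fixation. Compounds ran 72 h on HepG2 at 0.39 to 200 uM, with final DMSO 0.5% v/v. Curves fitted both directions relative to DMSO control.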

Experiment [17] can be described thus: APR_HepG2_p53Act_72hr: Apredica 72-hour HepG2 Assay for p53 Activation (AID 2282923).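 Further: average cellular p53 protein immunofluorescence intensity in HepG2 cells.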 To be noted: high-content imaging, actives raise or lower the signal. Put shortly:
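Fixed-cell p53 staining (sheep primary, Cy5 secondary) measured by fluorescence imaging following 72 hr treatment at 0.39–200 uM in 0.5% DMSO; DMSO served as negative control and baseline.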

Experiment [18] in a line: APR_HepG2_MitoticArrest_72hr: Apredica 72-hour HepG2 Assay for Mitotic Arrest (AID 2282918). As to conditions: high-content imaging, actives raise or lower the signal. Put shortly:
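HepG2 cells treated 72 h at 0.39–200 uM, 0.5% DMSO final; formaldehyde-fixed, stained with Hoechst 33342 and phospho-histone H3 antibody, imaged by high-content fluorescence; bidirectional fit versus DMSO.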

A word on the AC50: it is the concentration giving half of the maximal activity seen. In the case of `Cc1cc2c3c(c1)C(c1ccccc1)=N[C@@H](NC(=O)c1ccncc1)C(=O)N3CC2`, the result in experiment [1], in [2], in experiment [3], in [4], in [5] and in experiment [6] was inactive. Also, the molecule was classed as inactive in [7], in experiment [9], in experiment [10], in experiment [11], in experiment [12] and in experiment [13]. The outcome in [14], in experiment [15] and in experiment [16] was inactive. In addition, the half-maximal activity concentration (AC50) in experiment [8] is 90.9 µM (active).

In the case of `Cc1cccc(C)c1N`, the molecule was called inactive in [1], in experiment [2], in experiment [3], in [4], in experiment [5] and in experiment [6]. Also, the result in experiment [7], in experiment [9], in experiment [10], in [11], in [12] and in [13] was inactive. Moreover, the call in experiment [14], in experiment [15] and in [16] was inactive.

Regarding `CC(C)(c1ccccc1)c1ccc(O)cc1`, the call in experiment [1], in experiment [3], in experiment [4], in experiment [5], in experiment [6] and in [7] was inactive. For the same molecule, the molecule was classed as inactive in experiment [10], in experiment [11], in [12], in experiment [13], in experiment [14] and in experiment [17]. For the same molecule, the outcome in experiment [15] and in experiment [16] was inactive. Moreover, the AC50 in [2] is 84.6 µM (active); in experiment [9], 97 µM (active).

As to `O=C(O)C(F)(F)C(F)(F)C(F)(F)C(F)(F)C(F)(F)C(F)(F)C(F)(F)C(F)(F)C(F)(F)F`, the half-maximal activity concentration (AC50) in [1] is 130 µM (active); in experiment [2], 108 µM (active); in experiment [4], 106 µM (active); in experiment [6], 109 µM (active); in experiment [7] it was 97.4 µM (active); in experiment [9], 108 µM (active). For the same molecule, the half-maximal activity concentration (AC50) in experiment [12] is 113 µM (active); in experiment [13], 113 µM (active); in [15], 111 µM (active); in experiment [16], 122 µM (active). Also, the outcome in [3], in [5], in experiment [10], in experiment [11] and in experiment [14] was inactive.

Turning to `Cc1cc(-c2ccc(N)c(C)c2)ccc1N`, the result in experiment [1], in [2], in experiment [3], in [4], in [5] and in [6] was inactive. Also, the result in experiment [7], in experiment [9], in experiment [10], in experiment [18], in experiment [11] and in [12] was inactive. Moreover, the result in experiment [13], in experiment [14], in experiment [15] and in experiment [16] was inactive.

As to `N#Cc1ccc(N(CC(N)=O)CC(F)(F)F)cc1C(F)(F)F`, the call in experiment [1], in [2], in experiment [3], in experiment [4], in experiment [5] and in experiment [6] was inactive. For the same molecule, the molecule was called inactive in experiment [7], in experiment [9], in experiment [10], in experiment [11], in [12] and in experiment [13]. Further, the outcome in experiment [14], in experiment [17], in [15] and in [16] was inactive.

Consider `CC1=C2C[C@H]3[C@@H](CC=C4C[C@@H](O)CC[C@@]43C)[C@@H]2CC[C@]12O[C@@H]1C[C@H](C)CN[C@H]1[C@H]2C`, for which the call in [1], in experiment [3], in experiment [5], in experiment [7], in experiment [10] and in [11] was inactive. Further, the molecule was classed as inactive in experiment [13], in experiment [14], in experiment [17] and in [16]. In addition, the concentration at half-maximal activity (AC50) was 20.2 µM (active) in experiment [2]; 23.8 µM (active) in [4]; 35.4 µM (active) in experiment [6]; 50 µM (active) in experiment [9]; 33.4 µM (active) in experiment [12]; 41.2 µM (active) in experiment [15].

Turning to `Nc1ccc(-c2ccc(N)cc2)cc1`, the molecule was called inactive in [1], in experiment [2], in experiment [3], in experiment [4], in [5] and in experiment [6]. Further, the call in experiment [10], in [11], in experiment [13], in experiment [14], in [15] and in [16] was inactive. In addition, the values for the AC50 in experiment [7], in [9] and in experiment [12] were 100 µM (active), 104 µM (active) and 91.2 µM (active), respectively.
